# Test results published in PubChem BioAssay AID1851 (National Center for Advancing Translational Sciences (NCATS), 2009).
# “And” between values parts separate entries of the source, which are not always exact repeats. Equal entries are not always repeated. In all, about 16,000 compounds went through this assay and about 5,700 (36%) were called active. Roughly 24% stayed inconclusive and do not appear here. Some of the results follow. Unmarked numbers belong to inactive results. Calls come from the whole dose curve; as a rule, active = well fitted curve in the direction sought with a large enough effect; inconclusive = small, poorly fitted or top-dose-only effect, or effect the other way; inactive = no such curve, though single readings can be large or run the other way.
# Biological target: Cytochrome P450 1A2 (Homo sapiens) (UniProt P05177)
# Sequence (P05177 whole entry, looked up): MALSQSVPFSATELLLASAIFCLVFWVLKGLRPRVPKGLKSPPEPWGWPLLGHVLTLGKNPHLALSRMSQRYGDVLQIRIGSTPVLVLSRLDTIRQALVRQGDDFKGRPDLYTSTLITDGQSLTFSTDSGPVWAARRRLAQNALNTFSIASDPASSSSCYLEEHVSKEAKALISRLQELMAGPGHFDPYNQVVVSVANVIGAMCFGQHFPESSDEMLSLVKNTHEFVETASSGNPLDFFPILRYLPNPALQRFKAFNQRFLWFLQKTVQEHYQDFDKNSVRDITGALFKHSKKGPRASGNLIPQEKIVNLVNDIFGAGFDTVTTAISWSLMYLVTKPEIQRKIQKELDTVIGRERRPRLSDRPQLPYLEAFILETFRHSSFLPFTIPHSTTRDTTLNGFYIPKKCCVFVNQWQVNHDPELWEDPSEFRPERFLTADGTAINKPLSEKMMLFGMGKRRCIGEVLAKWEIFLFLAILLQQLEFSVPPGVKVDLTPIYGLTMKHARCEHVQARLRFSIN
# Test: Cytochrome panel assay with activity outcomes
# Conditions: recombinant CYP, pro-luciferin dealkylation, luminescence, p450-cyp1a2; series mostly up to 57.1 µM
# % is set by controls: 0 for no effect and ±100 for the full control effect.
SMILES,AC50,"activity, negative = inhibition"
CNCCc1ccccn1,–,-3.65% [at 25.6 µM]
CC(CCc1ccccc1)NC(=O)/C=C/c1ccccc1 (stereo not given),12.6 µM (active),–
O=C(c1cc(C(F)(F)F)cc(C(F)(F)F)c1)N1CCC[C@@]2(CCN(c3ccncc3)C2)C1,inactive,–
Nc1ccccc1C#Cc1ccccc1,501 nM (active) and 1.58 µM (active),–
Cc1ccc(C2CC(=O)c3cnc(N4CCc5ccccc5C4)nc3C2)cc1 (stereo not given),inactive,–
CO[C@H]1C[C@@H](O[C@@H]2[C@H](C)[C@H](O[C@@H]3O[C@@H](C)C[C@@H](N(C)C)[C@@H]3O)[C@H](C)C[C@]3(CO3)C(=O)[C@H](C)[C@H](O)[C@H](C)[C@H](C)OC(=O)[C@@H]2C)O[C@@H](C)[C@H]1O,inactive,–
O[C@@H]1[C@@H](OCc2ccccc2)OC[C@H](O)[C@@H]1O,–,-15.1% [at 11.4 µM]
Cc1ccccc1-c1ccc2ncnc(N(C)C)c2c1,0.631 µM (active),–
O=C(NCc1ccccc1)C(c1ccc(F)cc1)N(Cc1ccco1)C(=O)c1ccccn1 (stereo not given),inactive,–
CN1CCN(c2ncnc3ccc(-c4ccc5c(c4)OCO5)cc23)CC1,2.51 µM (active),–
CC(C)Nc1nc(Oc2ccc(Cl)cc2)cc(C(F)(F)F)n1,2 µM (active),–
O=S(=O)(NC1CCN(Cc2ccccc2)CC1)c1cccc2cccnc12,inactive,–
FC(F)(F)c1ccccc1-c1nc(NCCN2CCOCC2)c2ccccc2n1,12.6 µM (active),–
NNC(=O)CNc1cccc(Br)c1,0.501 µM (active),–
Cc1cc2c(nc1C)CCCN2C[C@H](C)O/N=C1/[C@H]2O[C@@H]2[C@@H](O)[C@H]2[C@H]1CCn1c(=O)n(-c3ccccc3)c(=O)n12,–,2.9% [at 11.4 µM]
O=C(O)[C@H]1C[C@H](C(=O)O)N1,inactive,–
CCN1CCN(C(=O)N[C@H](C(=O)N[C@@H]2C(=O)N3[C@@H]2SC(C)(C)[C@@H]3C(=O)O)c2ccccc2)C(=O)C1=O,inactive,–
COC(=O)C[C@@H]1O[C@H]1[C@H](C)[C@@H](OC)C(C)C,–,-6.59% [at 11.4 µM]
c1ccc(C(c2ccccc2)N2CC[C@@]3(CCCNC3)C2)cc1,inactive,–
O=C1Nc2ccc([N+](=O)[O-])cc2C1(O)N1CCCCCC1 (stereo not given),inactive,–
COc1cc(-c2nnc(SCC3(c4ccccc4)OCCO3)o2)cc(OC)c1OC,12.6 µM (active),–
COc1ccc(C(=O)N/N=C/c2cccc3cccnc23)cc1,2 µM (active),–
COc1ccc2c(=O)cc(-c3ccncc3)oc2c1OC,1.58 µM (active),–
COC(=O)N1CCC[C@@]2(CCN(C(=O)Nc3cccc(C#N)c3)C2)C1,inactive,–

SMILES,AC50,"activity, negative = inhibition"
O=C(Cc1ccccc1)NC1CCN(S(=O)(=O)c2ccc(C(=O)O)cc2)CC1,inactive,–
COc1ccc(OC)c(Nc2nc(-c3sc(NC(=O)c4ccccc4)nc3C)cs2)c1,inactive,–
CC(C)=CCC/C(C)=C/CO/N=C1/[C@H]2O[C@@H]2[C@@H](O)[C@H]2[C@H]1CCn1c(=O)n(-c3ccccc3)c(=O)n12,–,3.05% [at 11.4 µM]
CCC(=O)Nc1ccc(C(=O)OCC(=O)c2ccc(C)c([N+](=O)[O-])c2)cc1,inactive,–
C=CCOC(=O)C1=C(C)NC(SCC(=O)OCC)=C(C#N)C1c1ccc(C)cc1 (stereo not given),12.6 µM (active),–
Cc1cnc(CNc2ncncc2-c2cccc(C#N)c2)cn1,12.6 µM (active),–
CC(C)=CCC/C(C)=C/CO/N=C1/C[C@@H](O)[C@@H](O)[C@@H]2[C@@H]3C(=O)N(Cc4ccccc4)C(=O)[C@H]3CC[C@@H]12,–,4.86% [at 11.4 µM]
COC(=O)c1cccc(C(=O)Nc2ccc(C)cc2)n1,1 µM (active),–
N=C(N)SCCc1cnc[nH]1,inactive,–
COCC(=O)N/N=C/c1ccc(Sc2nc3ccccc3s2)o1,15.8 µM (active),–
COc1ccc(NC(=O)c2ccc(C)cc2Cl)c([N+](=O)[O-])c1,2 µM (active),–
COC(=O)[C@H](C)NC(=O)C/C=C\[C@@H](C)[C@H]1C=C[C@H](O)[C@@H](CO)O1,–,-5.17% [at 11.4 µM]
CCCCCCN1C=CC(=C/C=C(\C#N)C(=O)OCC)C=C1,inactive,–
C[C@]12C=CC(=O)C=C1CC[C@@H]1[C@H]3C[C@@H](O)[C@](O)(C(=O)CO)[C@@]3(C)C[C@H](O)[C@]12F,inactive,–
N#C/C(=N\O)c1nc(-c2ccccc2)cs1,6.31 µM (active),–
NCCCCCC(=O)O,inactive,–
CCNc1nc(NCC)nc(N(C)N)n1,0.708 µM (active),–
Cc1ccc(NC(=O)C2CC(=O)n3c(nc4ccccc43)N2)cc1 (stereo not given),inactive,–
O=C(CNC(=O)c1ccc([N+](=O)[O-])cc1)c1ccccc1,inactive,–
COc1cc(CNC(=O)CCCC/C=C\C(C)C)ccc1O,1.58 µM (active) and 3.16 µM (active),–
C[C@H](NC[C@H](O)CP(=O)(O)CC1CCCCC1)c1ccc(Cl)c(Cl)c1,39.8 µM (active),–
Cc1cccc(NC(=S)c2nc3ccccc3s2)c1,1.12 µM (active),–
CC(C)NC[C@@H](O)COc1ccc(COCCOC(C)C)cc1,inactive,–
CCN(Cc1ccccc1)Cc1cccc([N+](=O)[O-])c1,5.01 µM (active),–

SMILES,AC50,"activity, negative = inhibition"
Fc1cccc(NC(=S)NCCCN2CCOCC2)c1,inactive,–
COc1cccc(NC(=O)CSc2nnc(CN3CCOCC3)n2C)c1,inactive,–
CCN1CCCC1CNC(=O)C(=O)Nc1ccccc1OC (stereo not given),inactive,–
Cc1cc2nc(SCCOC(=O)Nc3ccc(Cl)cc3)nc(C)c2cc1C,1.41 µM (active),–
CN(C)C(=O)c1ccc(-c2nccc(NCc3cccs3)n2)cc1,15.8 µM (active),–
O=C(Nc1ccc2c(c1)OCCO2)c1cccc2nc3ccccc3nc12,2 µM (active),–
Clc1ccccc1-c1nccc(NCc2ccccc2)n1,3.16 µM (active),–
O=C1[C@H]2[C@H]3[C@H](O)[C@H](O)C/C(=N/OCc4ccccc4)[C@H]3CC[C@@H]2C(=O)N1C[C@@H]1CCCO1,–,-4.81% [at 11.4 µM]
COc1ccc(NC(=O)N2CC[C@@]3(CCCN(C(=O)c4cccn4C)C3)C2)cc1,inactive,–
C=CCNC(=S)N/N=C/c1ccc(-c2cc(Cl)ccc2Cl)o1,0.112 µM (active),–
O=C(NC1CCCC1)C1CC(c2ccc(F)cc2)=NO1 (stereo not given),15.8 µM (active),–
COc1cccc(Nc2ncc3ncc(=O)n(Cc4cccs4)c3n2)c1,1.58 µM (active),–
CO[C@H]1COC(=O)[C@H](C)COC(=O)[C@@H](Cc2ccccc2)NC(=O)C/C=C\[C@H]1C,–,-3.2% [at 11.4 µM]
c1csc(CNc2ccnc(-c3ccoc3)n2)c1,1 µM (active),–
COc1ccccc1CN1CC2(CCN(C(=O)c3ccncc3)CC2)C1,inactive,–
CC(=O)Nc1c(I)c(C(=O)N[C@H]2[C@@H](O)[C@H](O)[C@H](CO)O[C@@H]2O)c(I)c(N(C)C(C)=O)c1I,–,-14.8% [at 25.6 µM]
O=C(c1csnn1)N1CCC[C@@]2(CCN(Cc3nccs3)C2)C1,inactive,–
N[C@H](CCCC(=O)O)C(=O)O,inactive,–
Cc1cc2nc3[nH]c4c(Cl)cc(Cl)cc4c3nc2cc1C,0.631 µM (active),–
CN(Cc1ccco1)c1nc(-c2ccccc2C(F)(F)F)nc2ccccc12,2 µM (active),–
Cn1cccc1C(=O)N1CCC[C@@]2(CCN(Cc3ccc(C#N)cc3)C2)C1,inactive,–
O=P(O)(CCc1ccccc1)C(O)c1ccccc1 (stereo not given),inactive,–
Nc1c(S(=O)(=O)O)cc(Nc2cccc(S(N)(=O)=O)c2)c2c1C(=O)c1ccccc1C2=O,3.98 µM (active),–
COC(=O)c1cc(C#N)c(NCc2ccc(Cl)cc2Cl)nc1C,inactive,–

SMILES,AC50,"activity, negative = inhibition"
COc1ccccc1CNc1ncnc2ccc(-c3ccccc3C#N)cc12,1.26 µM (active),–
O=C(CCCn1c(=S)[nH]c2cc3c(cc2c1=O)OCO3)N1CCN(c2ncccn2)CC1,12.6 µM (active),–
CN(C)c1ccc(-c2ccc3ncnc(N4CCNCC4)c3c2)cc1,2.51 µM (active),–
Cc1cccc(N(CC(=O)N2CCOCC2)S(C)(=O)=O)c1,inactive,–
O=C(c1ccc(COc2ccc(F)cc2)o1)n1cccn1,10 µM (active),–
Cn1c(=O)n2n(c1=O)[C@H]1[C@H](O)[C@H]3O[C@H]3C(=O)[C@H]1CC2,–,-12.9% [at 11.4 µM]
Cc1nc(N=Nc2cc(S(=O)(=O)O)ccc2S(=O)(=O)O)c(COP(=O)(O)O)c(C=O)c1O,inactive,–
CC(CO)Nc1nc(SCc2ccccc2)nc2sc3c(c12)CCC3 (stereo not given),0.2 µM (active),–
CC(=O)NCCNc1ncncc1-c1ccc(N(C)C)cc1,6.31 µM (active),–
COc1ccc(C(=O)c2ccccc2)cc1Br,10 µM (active),–
CCOC(=O)COc1c(C=O)cc(Br)cc1OC,4.47 µM (active),–
O=c1ccc2c(OCCCCc3ccccc3)c3ccoc3cc2o1,0.501 µM (active),–
CCc1cc2c(nc1CC)CCN(CC/C(C)=N/OC[C@@H](C)[C@H](OCc1ccccc1)C(C)C)C2,–,-7.21% [at 11.4 µM]
O=C(NCCCN1CCN(c2ccccc2F)CC1)C1CCC(=O)N1C1CCCCC1 (stereo not given),inactive,–
NS(=O)(=O)c1cc2c(cc1Cl)NC(CSCc1ccccc1)=NS2(=O)=O,inactive,–
COc1ccc(CNC(=O)C2CC(c3cccc([N+](=O)[O-])c3)=NO2)cc1 (stereo not given),15.8 µM (active),–
COc1ccc(NC(=O)c2ccc(-c3ccc(-c4noc(C)n4)cc3C)cc2)cc1N1CCN(C)CC1,inactive,–
COCC(=O)N1CCC[C@@]2(CCN(C(=O)Nc3ccc(OC)cc3)C2)C1,inactive,–
CC(=O)N[C@@H](CC(=O)O)C(=O)O,–,-4.66% [at 25.6 µM]
O=C(c1cc(C(F)(F)F)cc(C(F)(F)F)c1)N1CCC2(CCCN(Cc3ccncc3)C2)CC1,inactive,–
CO[C@@H]1COC(=O)C/C=C\[C@@H](C)COC(=O)[C@H](COCc2ccccc2)NC(=O)C/C=C\[C@H]1C,–,-7.1% [at 11.4 µM]
CCCCOC(=O)CCc1c(C)[nH]c(=O)c(C#N)c1C,inactive,–
CCn1c(SCc2ccc(Cl)cc2Cl)nc2nc3c(cc2c1=O)CCCC3,3.55 µM (active),–
